{"source": "the antibiotic and cytotoxicity screens of Wong et al. (2023)", "note": "Hit rate of the full screen: of about 39,000 compounds, about 3,300 (8.5%) were called active. What follows is part of a selection rich in actives, with near analogues and random picks from the rest."}
{"tested_on": "HepG2", "assay": "cytotoxicity call (relative viability < 0.9)", "conditions": "10 µM"}
{"compound": "CC(C)(C)S(=O)N1Cc2cc(C(=O)N[C@@H]3CCN(Cc4ccccc4)C3)nc(-c3cccc(C#CCC4CCCC4)c3)c2[C@@H]1CCO", "note": "(some centres not stated)", "cytotoxicity call": "inactive"}
{"compound": "C[C@H](CO)N1C[C@H](C)[C@H](CN(C)Cc2ccc(C(F)(F)F)cc2)Oc2ccc(NC(=O)Nc3cccc4ccccc34)cc2CC1=O", "cytotoxicity call": "inactive"}
{"compound": "C[C@H](CO)N1C[C@H](C)[C@@H](CN(C)Cc2ccc(C(F)(F)F)cc2)OCCCC[C@H](C)Oc2ccc(NC(=O)Nc3ccc(F)cc3)cc2C1=O", "cytotoxicity call": "inactive"}
{"compound": "Nc1ccccc1CO", "cytotoxicity call": "active"}
{"compound": "C[C@@H]1CN([C@@H](C)CO)C(=O)c2cc(NC(=O)c3ccncc3)ccc2O[C@@H]1CN(C)Cc1ccncc1", "cytotoxicity call": "inactive"}
{"compound": "C[C@H](CO)N1C[C@H](C)[C@H](CN(C)CC2CC2)Oc2cc(C#Cc3cccc(F)c3)ccc2S1(=O)=O", "cytotoxicity call": "inactive"}
{"compound": "C[C@@H]1CN([C@@H](C)CO)C(=O)c2cc(NC(=O)Nc3ccc(C(F)(F)F)cc3)ccc2O[C@@H](C)CCCCO[C@H]1CN(C)Cc1ccc2c(c1)OCO2", "cytotoxicity call": "active"}
{"compound": "O=C(CN1CCOCC1)N[C@@H]1CC[C@@H](CCn2cc(C3CCCC3)nn2)O[C@H]1CO", "cytotoxicity call": "inactive"}
{"compound": "c1ccc(CNc2ccc3c(ccc4c5ccccc5[nH]c34)n2)cc1", "cytotoxicity call": "active"}
{"compound": "COc1ccc(NC(=O)N(C)C[C@@H]2Oc3ccc(NC(=O)CCN4CCOCC4)cc3CC(=O)N([C@H](C)CO)C[C@@H]2C)cc1", "cytotoxicity call": "inactive"}
{"compound": "C[C@H]1CN([C@@H](C)CO)C(=O)Cc2cc(NC(=O)NC3CCCCC3)ccc2O[C@H]1CN(C)C(=O)Nc1cccc2ccccc12", "cytotoxicity call": "active"}
{"compound": "COc1ccc(S(=O)(=O)N[C@H]2CC[C@@H](CC(=O)N3CCC(Cc4ccccc4)CC3)O[C@@H]2CO)cc1", "cytotoxicity call": "inactive"}
{"compound": "CCOc1ccccc1C(N)=O", "cytotoxicity call": "inactive"}
{"compound": "CC(C)NC(=O)Nc1ccc2c(c1)C(=O)N(C)[C@@H]1CC[C@@H](CC(=O)NCc3ccc(F)cc3)O[C@@H]1CO2", "cytotoxicity call": "inactive"}
{"compound": "C[C@@H]1CN([C@H](C)CO)C(=O)c2cc(NC(=O)Nc3ccc(C(F)(F)F)cc3)ccc2O[C@@H]1CN(C)S(=O)(=O)c1ccc(F)cc1", "cytotoxicity call": "active"}
{"compound": "CC[C@@H](C)CCCCC(=O)N[C@@H](CCN)C(=O)N[C@H](C(=O)N[C@@H](CCN)C(=O)N[C@H]1CCNC(=O)[C@H]([C@@H](C)O)NC(=O)[C@H](CCN)NC(=O)[C@H](CCN)NC(=O)[C@H](CC(C)C)NC(=O)[C@@H](Cc2ccccc2)NC(=O)[C@@H](CCN)NC1=O)[C@@H](C)O", "cytotoxicity call": "inactive"}
{"compound": "CN1CCN(C(=O)C[C@@H]2C=C[C@@H](NC(=O)Cc3ccccn3)[C@H](CO)O2)CC1", "cytotoxicity call": "inactive"}
{"compound": "COc1ccc(CN(C)C[C@H]2OCCCC[C@H](C)Oc3ccc(NS(=O)(=O)c4ccc(OC)cc4)cc3C(=O)N([C@@H](C)CO)C[C@@H]2C)cc1", "cytotoxicity call": "inactive"}
{"compound": "C[C@@H]1CN([C@H](C)CO)C(=O)Cc2cc(NC(=O)Nc3ccccc3)ccc2O[C@H]1CN(C)Cc1ccc(Cl)c(Cl)c1", "cytotoxicity call": "active"}
{"compound": "C[C@@H]1CCCCO[C@H](CN(C)C(=O)Cc2ccccc2)[C@H](C)CN([C@H](C)CO)C(=O)c2cc(NC(=O)Nc3ccc(F)cc3)ccc2O1", "cytotoxicity call": "inactive"}
{"compound": "Cc1ccc(S(=O)(=O)N2C[C@H](O)COC[C@@H]3O[C@H](CC(=O)NCc4ccc(Cl)c(Cl)c4)CC[C@H]32)cc1", "cytotoxicity call": "active"}
{"compound": "C[C@H](CO)N1C[C@H](C)[C@H](CN(C)Cc2ccc(C(=O)Nc3ccccc3N)cc2)Oc2c(NS(C)(=O)=O)cccc2C1=O", "cytotoxicity call": "inactive"}
{"compound": "C[C@@H]1O[C@H](O[C@H]2[C@H](OC(=O)[C@]34CCC(C)(C)C[C@@H]3C3=CC[C@@H]5[C@@]6(C)CC[C@H](O[C@@H]7O[C@@H](C)[C@H](O[C@@H]8OC[C@@H](O)[C@H](O)[C@H]8O)[C@@H](O)[C@H]7O)C(C)(C)[C@@H]6CC[C@@]5(C)[C@]3(C)C[C@@H]4O)OC[C@H](O)[C@H]2O)[C@H](O)[C@H](O)[C@H]1O[C@@H]1O[C@H](CO)[C@@H](O)[C@H](O)[C@H]1O", "cytotoxicity call": "inactive"}
{"compound": "C[C@@H]1CCCCO[C@H](CN(C)C(=O)C2CCCCC2)[C@@H](C)CN([C@@H](C)CO)C(=O)c2cc(NC(=O)Nc3ccc(F)cc3)ccc2O1", "cytotoxicity call": "active"}
{"compound": "CC(C)NC(=O)N[C@H]1CC[C@H](CCN)O[C@H]1CO", "cytotoxicity call": "inactive"}
{"compound": "Cc1ccc(S(=O)(=O)N(C)C[C@H]2Oc3ccc(NS(=O)(=O)c4cccs4)cc3C(=O)N([C@@H](C)CO)C[C@@H]2C)cc1", "cytotoxicity call": "inactive"}
{"compound": "C[C@H]1CCCCO[C@H](CN(C)S(=O)(=O)c2ccccc2)[C@@H](C)CN([C@@H](C)CO)C(=O)c2cc(NC(=O)C3CCCCC3)ccc2O1", "cytotoxicity call": "inactive"}
{"compound": "C[C@@H]1CN([C@H](C)CO)C(=O)c2cc(NS(=O)(=O)c3ccc(Cl)cc3)ccc2O[C@@H](C)CCCCO[C@@H]1CN(C)C(=O)CCC(F)(F)F", "cytotoxicity call": "inactive"}
{"compound": "COc1ccc(S(=O)(=O)Nc2ccc3c(c2)C(=O)N([C@H](C)CO)C[C@@H](C)[C@@H](CN(C)S(=O)(=O)c2ccc(C)cc2)O3)cc1", "cytotoxicity call": "inactive"}
{"compound": "C[C@@H]1CN([C@@H](C)CO)C(=O)Cc2cc(NC(=O)c3ccncc3)ccc2O[C@H]1CN(C)Cc1ccc(-c2ccccc2)cc1", "cytotoxicity call": "active"}
{"compound": "C[C@H](CO)N1C[C@H](C)[C@H](CN(C)C(=O)Nc2cccc3ccccc23)Oc2ccc(NS(=O)(=O)c3ccccc3)cc2C1=O", "cytotoxicity call": "inactive"}
{"compound": "C[C@H](CO)N1C[C@H](C)[C@H](CN(C)C(=O)Nc2ccccc2)Oc2ccc(NC(=O)CCN3CCOCC3)cc2CC1=O", "cytotoxicity call": "inactive"}
{"compound": "Cn1nc(O)c(=O)[nH]c1=S", "cytotoxicity call": "inactive"}
{"compound": "C[C@@H]1CN([C@H](C)CO)C(=O)CCCn2nncc2CO[C@H]1CN(C)C(=O)Nc1ccccc1C(F)(F)F", "cytotoxicity call": "active"}
{"compound": "Cc1ccc(S(=O)(=O)N(C)C[C@@H]2OCCCC[C@H](C)Oc3ccc(NC(=O)NC4CCCCC4)cc3C(=O)N([C@H](C)CO)C[C@H]2C)cc1", "cytotoxicity call": "active"}
{"compound": "COc1ccc(S(=O)(=O)Nc2cccc3c2O[C@H](CN(C)C(=O)NC(C)C)[C@H](C)CN([C@@H](C)CO)C3=O)cc1", "cytotoxicity call": "inactive"}
{"compound": "COCC#Cc1cnc2c(c1)C(=O)N([C@H](C)CO)C[C@H](C)[C@@H](CN(C)C(=O)c1cnccn1)O2", "cytotoxicity call": "inactive"}
{"compound": "C[C@@H]1CN([C@@H](C)CO)C(=O)c2cccc(NC(=O)C3CCCCC3)c2O[C@@H]1CN(C)Cc1ccc(C(F)(F)F)cc1", "cytotoxicity call": "inactive"}
{"compound": "C[C@H](CO)N1C[C@H](C)[C@@H](CN(C)S(=O)(=O)c2ccccc2)Oc2ncc(Br)cc2C1=O", "cytotoxicity call": "inactive"}
{"compound": "COc1ccc(S(=O)(=O)N(C)C[C@H]2Oc3ccc(NS(=O)(=O)c4c(C)noc4C)cc3CC(=O)N([C@H](C)CO)C[C@@H]2C)cc1", "cytotoxicity call": "inactive"}
{"compound": "CC1(C)SC2C(NC(=O)C(N)c3ccc(O)cc3)C(=O)N2C1C(=O)O", "note": "(configuration not stated)", "cytotoxicity call": "inactive"}
{"compound": "COc1ccc(S(=O)(=O)N(C)C[C@H]2Oc3ccc(NS(C)(=O)=O)cc3CC(=O)N([C@@H](C)CO)C[C@@H]2C)cc1", "cytotoxicity call": "inactive"}
{"compound": "Cc1ccc(S(=O)(=O)Nc2ccc3c(c2)C(=O)N([C@@H](C)CO)C[C@@H](C)[C@@H](CN(C)Cc2ccc4c(c2)OCO4)OCCCC[C@H](C)O3)cc1", "cytotoxicity call": "inactive"}
{"compound": "CC(C)C(=O)O", "cytotoxicity call": "inactive"}
{"compound": "C[C@H]1CCCCO[C@@H](CN(C)Cc2ccc(C(=O)O)cc2)[C@@H](C)CN([C@@H](C)CO)C(=O)c2cc(NC(=O)Nc3ccc(F)cc3)ccc2O1", "cytotoxicity call": "inactive"}
{"compound": "C[C@H]1CN([C@@H](C)CO)C(=O)c2cc(NC(=O)CCCN(C)C)ccc2O[C@@H]1CN(C)Cc1ccc(Oc2ccccc2)cc1", "cytotoxicity call": "active"}
{"compound": "COc1ccc(NC(=O)Nc2ccc3c(c2)C(=O)N([C@H](C)CO)C[C@@H](C)[C@@H](CN(C)S(=O)(=O)c2cccs2)OCCCC[C@H](C)O3)cc1", "cytotoxicity call": "inactive"}
{"compound": "CC(=O)c1ccc(S(=O)(=O)N2[C@@H]3CC[C@@H](C3)[C@H]2c2nc3cccc(OCc4ccc(F)cc4)c3[nH]2)cc1", "cytotoxicity call": "inactive"}
{"compound": "COCCNC(=O)C[C@H]1CC[C@@H]2[C@H](COC[C@@H](O)CN2C(=O)Nc2ccccc2OC)O1", "cytotoxicity call": "inactive"}
{"compound": "Cc1ccc(S(=O)(=O)Nc2ccc3c(c2)C(=O)N([C@H](C)CO)C[C@H](C)[C@H](CN(C)S(=O)(=O)c2ccc(C)cc2)OCCCC[C@@H](C)O3)cc1", "cytotoxicity call": "inactive"}
{"compound": "Cc1ccc(S(=O)(=O)Nc2ccc3c(c2)C(=O)N([C@@H](C)CO)C[C@@H](C)[C@@H](CN(C)S(=O)(=O)c2ccc(Cl)cc2)OCCCC[C@@H](C)O3)cc1", "cytotoxicity call": "inactive"}
{"compound": "COC(=O)C1=CO[C@@H](O[C@@H]2O[C@H](CO)[C@@H](O)[C@H](O)[C@H]2O)[C@@H]2[C@@H](C)[C@@H](O)C[C@H]12", "cytotoxicity call": "inactive"}
{"compound": "C[C@@H]1CCCCO[C@@H](CN(C)C(=O)Nc2ccc(C(F)(F)F)cc2)[C@@H](C)CN([C@H](C)CO)C(=O)c2cc(NS(=O)(=O)c3ccc(F)cc3)ccc2O1", "cytotoxicity call": "active"}
{"compound": "C[C@H](CO)N1C[C@H](C)[C@@H](CN(C)Cc2ccc(C(F)(F)F)cc2)Oc2c(NC(=O)NC3CCCCC3)cccc2C1=O", "cytotoxicity call": "inactive"}
{"compound": "C[C@H](CO)N1C[C@H](C)[C@H](CN(C)Cc2ccc3c(c2)OCO3)Oc2c(NS(=O)(=O)c3cn(C)cn3)cccc2C1=O", "cytotoxicity call": "inactive"}
{"compound": "Cc1ccc(S(=O)(=O)N(C)C[C@H]2Oc3ccc(N(C)C)cc3CC(=O)N([C@@H](C)CO)C[C@H]2C)cc1", "cytotoxicity call": "inactive"}
{"compound": "O=C(/C=C/c1cccc(-c2cn(-c3ccc(C[C@H]4C(=O)O[C@@H](Cc5ccccc5)[C@H]5[C@@H]6C=CCCC=C6CN54)cc3)nn2)c1)NO", "cytotoxicity call": "inactive"}
{"compound": "C[C@@H]1O[C@@H](O[C@@H]2[C@@H](O)[C@H](C)O[C@@H](OC[C@H]3O[C@@H](Oc4c(-c5ccc(O)cc5)oc5cc(O)cc(O)c5c4=O)[C@H](O)[C@@H](O)[C@H]3O)[C@@H]2O)[C@H](O)[C@H](O)[C@H]1O", "cytotoxicity call": "inactive"}
{"compound": "Nc1cc(F)ccc1CO", "cytotoxicity call": "inactive"}
{"compound": "C[C@H]1CN([C@@H](C)CO)C(=O)c2cccc(NC(=O)C3CCCCC3)c2O[C@H]1CN(C)Cc1ccc(-c2ccccc2)cc1", "cytotoxicity call": "inactive"}
{"compound": "CCS(=O)(=O)Nc1ccc2c(c1)C(=O)N(C)[C@@H]1CC[C@H](CC(=O)N[C@@H]3CCN(Cc4ccccc4)C3)O[C@H]1CO2", "cytotoxicity call": "inactive"}
{"compound": "C[C@@H]1CN([C@@H](C)CO)C(=O)c2cc(NC(=O)Nc3ccccc3)ccc2O[C@@H]1CN(C)Cc1ccc(Cl)c(Cl)c1", "cytotoxicity call": "active"}
{"compound": "COc1ccc(NC(=O)Nc2cccc3c2O[C@H](CN(C)Cc2ccc(Oc4ccccc4)cc2)[C@@H](C)CN([C@@H](C)CO)C3=O)cc1", "cytotoxicity call": "inactive"}
{"compound": "COCCOC(=O)N1C(=O)[C@@]2(c3cc(C#CCC(C(=O)OC)C(=O)OC)ccc31)[C@H](C(=O)NC[C@H](O)c1ccccc1)[C@H]1C(=O)O[C@H](c3ccccc3)[C@H](c3ccccc3)N1[C@@H]2c1ccc(OCCO)cc1", "cytotoxicity call": "inactive"}
{"compound": "COc1cc(Nc2c(C#N)cnc3cc(OCCCN4CCN(C)CC4)c(OC)cc23)c(Cl)cc1Cl", "cytotoxicity call": "active"}
{"compound": "O=C(O)C1(c2ccccc2)CCCC1", "cytotoxicity call": "inactive"}
{"compound": "C[C@H]1CN([C@@H](C)CO)S(=O)(=O)c2ccc(C#Cc3ccncc3)cc2O[C@@H]1CN(C)C(=O)C1CCOCC1", "cytotoxicity call": "active"}
